TSHR antag – human thyrotropin receptor antagonism | AID 504810 | P16473 | activity change, negative = inhibition, % at 11.5 µM | TSHR-expressing cells, TSH-stimulated cAMP HTRF, 2 h; stronger effect = lower value | 330,000 tested, 0.2% active;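 active = activity change below a set negative limit, meaning inhibition stronger than a set level, cut at about -70% in these data; inconclusive = activity change between two set negative limits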
Target sequence (P16473 whole entry, looked up): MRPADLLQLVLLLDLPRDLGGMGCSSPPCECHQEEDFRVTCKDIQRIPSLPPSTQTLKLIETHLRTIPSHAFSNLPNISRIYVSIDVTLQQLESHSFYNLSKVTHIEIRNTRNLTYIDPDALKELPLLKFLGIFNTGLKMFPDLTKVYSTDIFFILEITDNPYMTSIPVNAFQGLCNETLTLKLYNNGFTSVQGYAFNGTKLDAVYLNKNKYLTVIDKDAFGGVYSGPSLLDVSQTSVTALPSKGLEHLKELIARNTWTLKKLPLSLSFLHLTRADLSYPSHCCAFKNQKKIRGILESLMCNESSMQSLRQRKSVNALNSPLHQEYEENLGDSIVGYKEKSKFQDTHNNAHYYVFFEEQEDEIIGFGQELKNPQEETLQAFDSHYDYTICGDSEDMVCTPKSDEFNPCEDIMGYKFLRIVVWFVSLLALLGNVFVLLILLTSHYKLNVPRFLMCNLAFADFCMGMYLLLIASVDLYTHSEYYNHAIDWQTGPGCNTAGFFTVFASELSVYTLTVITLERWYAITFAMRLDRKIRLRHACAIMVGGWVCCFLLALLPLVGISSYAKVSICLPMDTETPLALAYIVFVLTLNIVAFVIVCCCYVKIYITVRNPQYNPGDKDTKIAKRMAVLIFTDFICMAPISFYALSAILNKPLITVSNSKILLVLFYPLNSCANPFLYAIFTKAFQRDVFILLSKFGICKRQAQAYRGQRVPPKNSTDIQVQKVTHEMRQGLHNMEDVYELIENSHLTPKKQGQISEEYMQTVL
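Freshly harvested TSHR cells receive pin-tooled compound, then EC80 TSH at 4nM final. After 2 hours at 37 deg C, antibody in lysis buffer and cAMP-d2 are added; 30 minutes at ambient temperature precede the HTRF read.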
DRD3 agonist – D3 dopamine receptor (human) agonism | AID 652048 | max activation, % | 410,000 tested, 0.58% active | D3R DiscoveRx beta-arrestin cells, luminescence, 90 min | P35462; in the data active = max activation above about 30%
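Agonist-mode cell screen: cells plated at 1500/well and incubated overnight at 37 °C, then exposed to library compounds for 90 min at 37 °C. Detection reagent was added for 30–60 min at room temperature, and luminescence was read.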
D3 antag – blocks the human D3 dopamine receptor | P35462 | 360,000 tested, 2.5% active | max response, negative = inhibition, % | D3R cells, DiscoveRx beta-arrestin luminescence, antagonist mode; stronger effect = lower value; in the data active = max response below about -50%; inconclusive = no clear call, values can overlap the other calls
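Cells expressing the human receptor were seeded at 1500 cells/well, incubated overnight at 37 degrees C in 5% CO2, then exposed to library compounds with dopamine controls for 90 minutes at 37 degrees C before luminescent detection.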
B2AR arrestin – recruits beta-arrestin to the human beta2-adrenergic receptor; beta-arrestin recruitment to beta2AR, cell-based reporter; Potency, µM (titrated, usually from 46.1 µM), actives largely listed as activators; 330,000 tested, 0.02% active; AID 492947; active = well fitted activation curve with a large enough effect; inconclusive = small, poorly fitted or top-dose-only effect; also: nearly all actives have a fitted effect of over 65% in size
Large screens that a line does not name were inactive. Hits are enriched below; roughly 2.9% of the tested compounds scored in any of these assays.

Cc1cccc(N2C(=O)N(Cc3cccc(C#N)c3)c3ccccc3S2(=O)=O)c1	none (no result: TSHR antag, D3 antag, B2AR arrestin)
Nc1cc(Cl)nc(N/N=C/c2c(O)ccc3ccccc23)n1	D3 antag -146.3
CCc1ccc2oc(C(=O)Nc3c(C)n(C)n(-c4ccccc4)c3=O)cc(=O)c2c1	none (no result: TSHR antag, D3 antag, B2AR arrestin)
Cc1ccccc1NC(=O)OCc1ccccc1	DRD3 agonist 61
CC(C)(C)n1nnnc1C(CCc1ccccc1)N1CCN(C/C=C/c2ccccc2)CC1 (centres undefined)	D3 antag -91 (no result: TSHR antag, B2AR arrestin)
CCOc1ccc(C(=O)CCC(=O)NNC(=O)CCN2CCN(c3ccccc3)CC2)cc1	D3 antag -63
CC(=O)Nc1ccc(S(=O)(=O)NCc2ccc(C(=O)NCCN3CCCCCC3)cc2)cc1	D3 antag -53.2
CCCn1c(SCc2nc(-c3ccc(OC)cc3OC)no2)nnc1-c1ccc(Cl)cc1	none (no result: TSHR antag, D3 antag, B2AR arrestin)
Cc1cc(NS(=O)(=O)c2ccc(NC(=O)COc3cc(C)c(Br)cc3C(C)C)cc2)no1	none (no result: TSHR antag, D3 antag, B2AR arrestin)
Cc1cc(C(=O)O)ccc1NCc1cccnc1	none
C[C@H]1CNC(=O)c2c(C(=O)N3CCN(C(=O)OC(C)(C)C)CC3)ncn21	D3 antag -55.2 (no result: TSHR antag, B2AR arrestin)
CN1CCN(c2ccc(CNC(=O)c3ccc(-c4ccc(F)c(F)c4)c4ccoc34)cc2)CC1	D3 antag -66 (no result: TSHR antag, B2AR arrestin)
CCOC(=O)N1CCN(C(=O)c2ccc(-n3c(=S)[nH]c4ccccc4c3=O)cc2)CC1	DRD3 agonist 42
O=C(CCN1CCc2ccccc2CC1)c1ccc2c(c1)OCCO2	D3 antag -94
N#CCCNCC1(c2ccccc2)CCCC1	D3 antag -54
Cc1c(Cl)cccc1NC(=O)CCS(=O)(=O)c1ccc2c(c1)CC(=O)N2C	none (no result: TSHR antag, D3 antag, B2AR arrestin)
CN1CCC(NC(=O)C2(C)CCN2Cc2ccc3ccccc3c2)CC1 (centres undefined)	none (no result: TSHR antag, B2AR arrestin)
O=C1/C(=C\c2ccc(O)cc2)SC(=S)N1Cc1ccccc1	D3 antag -82
CN1CCCN(C(=O)c2cc(-c3cccc4ccccc34)nc3ccccc23)CC1	TSHR antag -76.8
Cc1ccccc1Cc1c(C)nc2c(C(=O)N3CCN(Cc4ccc5c(c4)OCO5)CC3)cnn2c1C	D3 antag -60 (no result: TSHR antag, B2AR arrestin)
COc1cc2[nH]c(C(=O)NCCc3ccccc3)cc2c(OC)c1OC	D3 antag -61
Cc1cccc(NC(=O)CCCn2c(=S)[nH]c3ccccc3c2=O)c1	DRD3 agonist 47
CC(C)c1ccc(NC(=O)c2cc(S(=O)(=O)N3CCCCC3)cn2C)cc1	none (no result: TSHR antag, D3 antag, B2AR arrestin)
CCOC(=O)C1(CCOc2ccccc2)CCN(Cc2ccc(C(=O)OC)cc2)CC1	D3 antag -60
CC(NCC1COc2ccccc2O1)C1COc2ccccc2O1 (centres undefined)	D3 antag -63
CN1CCC(N(C)C(=O)c2cc(-c3ccccc3Cl)nc3ccccc23)CC1	D3 antag -59.5
OC(COc1ccc(F)cc1Cl)CN1CCC(Cc2ccccc2)CC1 (centres undefined)	D3 antag -79
COc1ccc(Nc2nnc(SC(C(=O)Nc3cc(C)ccc3C)c3ccccc3)s2)cc1 (centres undefined)	none
CCOc1ccc(CNC(=O)CCn2nc(C)c3c(C)n(-c4ccccc4)nc3c2=O)cc1	none (no result: TSHR antag, D3 antag, B2AR arrestin)
O=c1oc(-c2ccccc2)nc2c1cnn2-c1ccccc1	none
COC(=O)[C@H]1[C@@H](C)N(Cc2ccccc2)C(=O)N[C@H]1c1ccccc1	D3 antag -55 (no result: TSHR antag, B2AR arrestin)
COc1ccc(-c2nncnn2)cc1	D3 antag -52
O=c1[nH]ncc(N/N=C\c2cccnc2)c1Cl	none
CCCSc1ncc(Cl)c(C(=O)NCc2ccc(C)cc2)n1	none (no result: TSHR antag, D3 antag, B2AR arrestin)
O=C(O)c1ccc(/C=C2/SC(=S)N(Cc3ccccc3)C2=O)cc1	none
CN(C)c1ccc(N=Nc2nccs2)cc1	D3 antag -82 (no result: TSHR antag, B2AR arrestin)
Cc1ccc(C2CC(=O)NC(SCc3ccccc3)=C2C#N)o1 (centres undefined)	D3 antag -62
O=[N+]([O-])c1ccc2c(c1)CO[C@@]21O[C@H](CCO)C[C@H](O)[C@H]1O	none (no result: TSHR antag, B2AR arrestin)
O=C(NCCCN1CCN(c2ccc(F)cc2)CC1)NC12CC3CC(CC(C3)C1)C2	D3 antag -82
COC(=O)c1sc2cccc(F)c2c1S(=O)(=O)N1CCN(c2cccc(OC)c2)CC1	none (no result: TSHR antag, D3 antag, B2AR arrestin)
CN1CCC(OC(=O)c2ccccc2)CC1	none
CN(Cc1ccccc1)c1ccc(-c2nc(-c3ccncc3)no2)cc1[N+](=O)[O-]	DRD3 agonist 57 (no result: TSHR antag, D3 antag, B2AR arrestin)
O=C1CC(N2CCN(C/C=C/c3ccccc3)CC2)C(=O)N1CCc1ccccc1 (centres undefined)	D3 antag inconclusive
Cc1ccccc1NC(=O)Cn1cc(S(=O)(=O)c2ccccc2)c(=O)c2ccccc21	none (no result: TSHR antag, D3 antag, B2AR arrestin)
O=c1c2sc3ccccc3c2n(Cc2cccc(C(F)(F)F)c2)c(=O)n1-c1ccccc1	none (no result: TSHR antag, D3 antag, B2AR arrestin)
COc1cccc(CNC(=O)CCC2CCCN(C(=O)CCC(F)(F)F)C2)c1 (centres undefined)	none
Nc1nc(N2CCN(Cc3ccccc3)CC2)n[nH]1	DRD3 agonist 51
O=C(c1cccc(C(F)(F)F)c1)C1CCCN(Cc2cccn2-c2ncccn2)C1 (centres undefined)	D3 antag -54
CN1CCN(C(c2ccc(C(F)(F)F)cc2)c2cc(Cl)c3cccnc3c2O)CC1 (centres undefined)	none (no result: DRD3 agonist, D3 antag)
CNC(=O)COC(=O)c1ccccc1C(=O)c1ccc(Cl)c([N+](=O)[O-])c1	D3 antag -61
COc1ccc(N2CC(NC(=O)/C=C\c3ccc4c(c3)OCO4)CC2=O)cc1OC (centres undefined)	none (no result: TSHR antag, D3 antag, B2AR arrestin)
O=C(COc1ccccc1)NC1CCN(Cc2ccccc2)CC1	D3 antag inconclusive
CN(C)CCCN1c2ccccc2CCc2ccc(Cl)cc21	D3 antag -103.5
COc1ccc(N2CC(NC(=O)c3c(F)cccc3Cl)CC2=O)cc1OC (centres undefined)	none (no result: TSHR antag, D3 antag, B2AR arrestin)
O=C1c2[nH]nc(-c3ccccc3O)c2C(c2ccc(Cl)cc2)N1Cc1ccco1 (centres undefined)	none (no result: TSHR antag, D3 antag, B2AR arrestin)
Cc1nnc(NC(=O)c2ccc(S(=O)(=O)N3CCCCCC3)cc2)o1	D3 antag -72
COc1ccccc1NC(c1cccnc1)c1ccc2cccnc2c1O (centres undefined)	D3 antag inconclusive
O=C(CSc1nc2ncccc2[nH]1)Nc1c(F)cc(F)cc1Br	D3 antag -58
COc1ccc(-c2nnc(SCC(=O)N3CCC(Cc4ccccc4)CC3)o2)cc1OC	DRD3 agonist 38
CN(C)CC(O)COc1cc2ccccc2cc1C(=O)N1CCCCC1 (centres undefined)	D3 antag -59
C=C1C(=O)C=C[C@]2(C)C[C@@H]3OC(=O)[C@](C)(O)[C@H]3C[C@@H]12	D3 antag inconclusive

Compound activity: PubChem, National Center for Advancing Translational Sciences (NCATS)
